# Measured values as given in PMC4151992.
# Molecular target: Eukaryotic translation initiation factor 3 subunit I (UniProt P40217)
# Experiment: cross-link between two proteins; cross-linking mass spectrometry
# Sequence of Eukaryotic translation initiation factor 3 subunit I (P40217 whole entry): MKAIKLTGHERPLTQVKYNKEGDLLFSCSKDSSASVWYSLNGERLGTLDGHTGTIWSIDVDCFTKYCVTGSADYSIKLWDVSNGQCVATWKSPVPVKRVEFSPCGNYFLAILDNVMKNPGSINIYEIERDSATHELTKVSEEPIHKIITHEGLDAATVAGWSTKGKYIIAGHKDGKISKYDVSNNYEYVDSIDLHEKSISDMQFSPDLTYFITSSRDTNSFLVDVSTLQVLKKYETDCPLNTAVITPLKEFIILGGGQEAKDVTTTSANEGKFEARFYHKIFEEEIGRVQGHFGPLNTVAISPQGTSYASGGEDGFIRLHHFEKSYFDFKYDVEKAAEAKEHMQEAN
# Sequence of Eukaryotic translation initiation factor 3 subunit A, P38249 (P38249 whole entry): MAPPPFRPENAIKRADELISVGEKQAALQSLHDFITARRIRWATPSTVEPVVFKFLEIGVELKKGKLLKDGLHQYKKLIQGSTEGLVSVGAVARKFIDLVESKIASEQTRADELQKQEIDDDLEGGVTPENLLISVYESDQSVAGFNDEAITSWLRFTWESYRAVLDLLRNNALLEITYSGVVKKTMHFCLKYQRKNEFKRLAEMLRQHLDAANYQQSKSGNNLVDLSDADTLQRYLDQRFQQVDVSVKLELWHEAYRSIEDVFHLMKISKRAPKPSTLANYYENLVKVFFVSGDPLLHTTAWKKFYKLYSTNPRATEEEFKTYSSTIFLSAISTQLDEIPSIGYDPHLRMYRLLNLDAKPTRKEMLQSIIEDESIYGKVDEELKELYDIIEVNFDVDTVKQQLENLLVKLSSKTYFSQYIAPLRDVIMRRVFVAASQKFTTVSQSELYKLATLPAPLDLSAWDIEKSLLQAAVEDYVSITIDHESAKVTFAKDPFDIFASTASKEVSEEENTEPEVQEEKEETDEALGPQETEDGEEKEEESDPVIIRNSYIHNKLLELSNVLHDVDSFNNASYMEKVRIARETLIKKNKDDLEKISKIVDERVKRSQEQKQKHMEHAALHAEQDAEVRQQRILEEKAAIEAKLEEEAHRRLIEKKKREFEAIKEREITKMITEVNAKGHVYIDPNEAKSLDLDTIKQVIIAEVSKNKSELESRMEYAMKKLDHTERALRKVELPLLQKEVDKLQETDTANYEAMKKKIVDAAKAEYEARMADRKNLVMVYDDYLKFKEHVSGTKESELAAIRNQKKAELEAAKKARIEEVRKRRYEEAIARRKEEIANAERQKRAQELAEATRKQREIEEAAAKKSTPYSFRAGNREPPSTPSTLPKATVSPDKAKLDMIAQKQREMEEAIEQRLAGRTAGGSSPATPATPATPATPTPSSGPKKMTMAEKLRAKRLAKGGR
substance,measurement,value
"Eukaryotic translation initiation factor 3 subunit A, P38249",listed as a hit,yes
